The source of these data is PubChem BioAssay (NCATS).

Structures are written as SMILES. Unmarked numbers belong to inactive results. Inconclusive results are not listed. The source made the active and inactive calls. Unless noted, calls follow the shape of the dose curve; as a rule, active = well fitted inhibition curve with a large enough effect; inconclusive = small, poorly fitted or top-dose-only effect; inactive = flat fitted curve, though single readings scatter.

Chain of DNA dC->dU-editing enzyme APOBEC-3G (Homo sapiens) (Q9HC16 whole entry, looked up): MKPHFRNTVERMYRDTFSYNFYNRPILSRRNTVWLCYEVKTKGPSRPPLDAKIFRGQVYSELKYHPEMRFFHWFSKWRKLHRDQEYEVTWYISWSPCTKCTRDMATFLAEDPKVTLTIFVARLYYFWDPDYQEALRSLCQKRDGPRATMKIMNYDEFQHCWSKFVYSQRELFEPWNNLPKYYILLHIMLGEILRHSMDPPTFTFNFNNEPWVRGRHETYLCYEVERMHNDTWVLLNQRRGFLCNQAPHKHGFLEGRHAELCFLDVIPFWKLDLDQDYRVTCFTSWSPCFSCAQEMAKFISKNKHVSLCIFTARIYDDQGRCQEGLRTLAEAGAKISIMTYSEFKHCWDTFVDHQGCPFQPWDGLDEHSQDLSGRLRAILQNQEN
Chain of Estrogen receptor (Homo sapiens) (P03372 whole entry, looked up): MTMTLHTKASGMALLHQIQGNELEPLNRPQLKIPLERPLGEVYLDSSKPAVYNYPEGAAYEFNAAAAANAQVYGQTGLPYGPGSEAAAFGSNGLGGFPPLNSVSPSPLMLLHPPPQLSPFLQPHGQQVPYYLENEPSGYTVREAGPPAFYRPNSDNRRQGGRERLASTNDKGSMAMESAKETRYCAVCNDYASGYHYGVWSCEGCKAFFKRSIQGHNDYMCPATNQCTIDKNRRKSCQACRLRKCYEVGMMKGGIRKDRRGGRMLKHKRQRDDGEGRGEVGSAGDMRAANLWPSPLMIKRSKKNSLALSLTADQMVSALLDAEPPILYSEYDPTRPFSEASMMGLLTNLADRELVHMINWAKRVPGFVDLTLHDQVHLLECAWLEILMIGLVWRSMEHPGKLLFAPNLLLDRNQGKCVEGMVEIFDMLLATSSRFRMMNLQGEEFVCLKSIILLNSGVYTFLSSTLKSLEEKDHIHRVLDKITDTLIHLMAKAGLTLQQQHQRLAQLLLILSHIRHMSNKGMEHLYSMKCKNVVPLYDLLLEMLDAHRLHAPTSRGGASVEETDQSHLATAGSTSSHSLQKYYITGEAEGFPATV

The target in one experiment is DNA dC->dU-editing enzyme APOBEC-3G (Homo sapiens) (UniProt Q9HC16). The experiment is described as follows: qHTS for inhibitors of Vif-A3G interactions: Validation (AID 588379). Also: 0% is about no effect. The following applies: Vif-A3G protein interaction assay; series mostly up to 46.1 µM; activity change, negative = inhibition: at the top concentration. Put shortly:
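Yellow fluorescence (Ex 488, Em 500-530) of Vif-coexpressing HeLa A3G-eYFP cells, scanned by Acumen cytometer, reports blocked A3G degradation. Cells plated at 700/well overnight at 37 deg C before compound addition, then a further overnight compound incubation at 37 deg C.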
With `NCCCNCCCCNCCCN`, the “activity change, negative = inhibition” value was 5.97%. With `N#Cc1cc2nc(O)c(O)nc2cc1[N+](=O)[O-]`, the “activity change, negative = inhibition” value is -3.98%. Still for that read-out and setting: in the case of `O=C(O)/C=C/c1ccc(O)c(O)c1` it was 2.5%. Same read-out and setting: in the case of `CCn1c(=O)[nH]c2cc(Cl)c(Cl)cc21` it was 0.438%; in that of `NC/C=C\C(=O)O`, -0.302%.

With `O=C(O)c1ccccc1Nc1cccc(OCc2ccc3ccccc3n2)c1`, the “activity change, negative = inhibition” value was -1.49%.

As for `Cc1nc(N=Nc2cc(S(=O)(=O)O)c3cc([N+](=O)[O-])cc(S(=O)(=O)O)c3c2)c(COP(=O)(O)O)c(C=O)c1O`, the “activity change, negative = inhibition” value is -5.96%. On the same count and under the same terms, in the case of `NC(N)=NC(N)=Nc1ccccc1` it was -0.269%; in that of `NCCS(=O)O`, 0.705%. The same measure, in the same setting: in the case of `Cc1cccc(C(=O)NCN2CCN(c3ccccc3C#N)CC2)c1` it was -1.09%; in that of `COc1ccccc1N1CCN(CCCCN2C(=O)c3ccccc3C2=O)CC1`, 4.66%; in that of `CCSC(=N)N`, -5.81%. Regarding `NCCNS(=O)(=O)c1cccc2c(Cl)cccc12`, the “activity change, negative = inhibition” value is -0.868%. Turning to `N[C@@H](CS(=O)O)C(=O)O`, the “activity change, negative = inhibition” value is -6.36%. `O=[N+]([O-])c1cccc2c(Br)[nH]nc12`: the “activity change, negative = inhibition” value was 0.649%. Regarding `Cc1nc2c(OCc3ccccc3)cccn2c1CC#N`, the “activity change, negative = inhibition” value is -1.54%.

For `O=[N+]([O-])c1cccc2cn[nH]c12`, the “activity change, negative = inhibition” value is -2.6%. Same read-out and setting: to `O=C(O)C1=CCNCC1` belongs 0.175%. As to `NCCCCN=C(N)N`, the “activity change, negative = inhibition” value was -5.71%.

Take `CC(C)(CO)Cc1cc(C(C)(C)C)c(O)c(C(C)(C)C)c1`: the “activity change, negative = inhibition” value is 0.237%. Same read-out and setting: to `CC(=O)NNC(=O)N1Cc2ccccc2Oc2ccc(Cl)cc21` belongs 1.59%. On the same count and under the same terms, to `N=C(N)SCCN` belongs 1.89%; to `CC[N+](CC)(CC)CC(=O)Nc1c(C)cccc1C`, 0.625%.

Consider `Oc1cc(O)c2c(c1)O[C@H](c1ccc(O)c(O)c1)[C@@H](O)C2`, for which the “activity change, negative = inhibition” value was 3.51%. On the same count and under the same terms, to `COc1ccc(CCN(C)CCc2ccc(OC)c(OC)c2)cc1OC` belongs 0.765%. On the same count and under the same terms, to `Cc1nc(N=Nc2ccc(S(=O)(=O)O)cc2S(=O)(=O)O)c(COP(=O)(O)O)c(C=O)c1O` belongs 1.41%; to `CCCc1c(-c2ccc(O)cc2)nn(-c2ccc(O)cc2)c1-c1ccc(O)cc1`, -3.37%. With `CN[C@H](CC(=O)O)C(=O)O`, the “activity change, negative = inhibition” value is 1.15%.

Turning to `C/C(=C\c1ccc(C(=O)O)cc1)c1ccc2c(c1)C(C)(C)CCC2(C)C`, the “activity change, negative = inhibition” value is -2.46%.

Another experiment concerns the target Estrogen receptor (Homo sapiens) (UniProt P03372). The experiment is described as follows: qHTS assay for small molecule agonists of estrogen receptor alpha signaling (AID 588514; calls by dose curve; also: nearly all actives have a fitted effect of over 70% in size; also: potency is read from the fitted curve at half-maximal effect;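 as to activation: 0% = vehicle only and 100% = reference agonist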). The settings on record: ER-alpha-UAS-bla HEK293, beta-lactamase ratio, 18 h; series mostly up to 76.8 µM; activation: at the top concentration. Put shortly: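 EC50 and efficacy came from Hill fits of beta-lactamase reporter signal (CCF4 dye, 2 h at room temperature) scaled between DMSO and 20 nM 17-beta-estradiol. Agonist mode: HEK293 ER-alpha-UAS-bla cells in charcoal/dextran-stripped serum medium, 18 h compound exposure at 37 C.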
(In general: qHTS replaces the single test concentration by a dilution series.)
With `CCCCCCCCCCCCCCSCC(=O)O`, the “activation” value is -2.54%. Still for that read-out and setting: in the case of `NC(=O)c1ccccc1` it was 0.0688%. `CCCc1c(-c2ccc(O)cc2)nn(-c2ccc(O)cc2)c1-c1ccc(O)cc1`: the Potency is 11.2 nM (active). Take `C/C(=C\c1ccc(C(=O)O)cc1)c1ccc2c(c1)C(C)(C)CCC2(C)C`: the “activation” value is -4.12%.

The next experiment deals with Androgen receptor (Homo sapiens) (UniProt P10275). The experiment is described as follows: qHTS assay for small molecule agonists of androgen receptor signaling (AID 588515; active = well fitted curve in the direction sought with a large enough effect in the signal ratio, with a control signal flat; the % refers to the signal ratio; also: % is scaled to controls: 0 for no effect and ±100 for the full control effect). The following applies: AR-UAS-bla HEK293, beta-lactamase ratio, agonist 16 h; stronger effect = higher value. Put shortly: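 Stimulation of an AR-responsive β-lactamase reporter in GripTite HEK293 cells was measured after 16 h compound exposure at 37 °C, via CCF4 fluorescence after 2 h RT. EC50 from Hill fits, normalized to R1881 at 30 nM.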
Chain of Androgen receptor (Homo sapiens) (P10275 whole entry, looked up): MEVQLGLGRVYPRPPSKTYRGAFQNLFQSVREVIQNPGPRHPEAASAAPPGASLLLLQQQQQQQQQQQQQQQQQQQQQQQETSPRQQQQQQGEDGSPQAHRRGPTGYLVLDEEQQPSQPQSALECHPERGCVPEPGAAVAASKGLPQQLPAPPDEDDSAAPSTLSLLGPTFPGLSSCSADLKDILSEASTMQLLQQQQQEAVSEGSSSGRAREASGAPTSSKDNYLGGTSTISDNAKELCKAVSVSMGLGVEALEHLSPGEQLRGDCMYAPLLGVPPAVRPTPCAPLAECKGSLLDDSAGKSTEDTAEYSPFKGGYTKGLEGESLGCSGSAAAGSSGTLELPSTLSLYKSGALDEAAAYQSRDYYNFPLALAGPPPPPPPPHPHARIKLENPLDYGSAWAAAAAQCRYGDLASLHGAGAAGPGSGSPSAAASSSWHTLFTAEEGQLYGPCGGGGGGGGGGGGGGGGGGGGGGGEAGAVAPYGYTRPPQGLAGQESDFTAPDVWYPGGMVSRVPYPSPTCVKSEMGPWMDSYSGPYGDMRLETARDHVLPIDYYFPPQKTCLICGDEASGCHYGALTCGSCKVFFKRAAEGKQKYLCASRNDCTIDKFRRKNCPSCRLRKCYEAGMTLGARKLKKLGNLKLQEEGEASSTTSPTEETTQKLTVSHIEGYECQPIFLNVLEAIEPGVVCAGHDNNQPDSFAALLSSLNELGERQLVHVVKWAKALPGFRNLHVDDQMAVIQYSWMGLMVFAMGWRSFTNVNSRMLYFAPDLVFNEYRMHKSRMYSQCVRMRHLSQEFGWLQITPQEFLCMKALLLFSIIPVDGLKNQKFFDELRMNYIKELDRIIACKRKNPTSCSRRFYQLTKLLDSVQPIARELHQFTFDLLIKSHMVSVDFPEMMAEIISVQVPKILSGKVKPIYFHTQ
Turning to `CCCCCCCCCCCCCCSCC(=O)O`, the activation is -2.58%. Still for that read-out and setting: in the case of `CCCc1c(OCCCOc2ccc(OCC(=O)O)cc2)ccc(C(C)=O)c1O` it was -2.09%.
